The results in this text go back to the supplement of paper PMC6555819.

Assay in all cases: PBM binding z-score (relative to random genomic background probes); higher = stronger binding; sequences stand for … in GC…GCGATTGACAGCGTAGAATGAAGG
For test [1], the system named is RARb homodimer (NR concentration 270 nM). The procedure, abridged:
(§1)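 The probes on custom Agilent 4×180K protein-binding microarrays were double-stranded, with 34-nt variable regions bearing direct-repeat seeds, single-nucleotide variants, half-site ablations and random human genomic background sequences. Incubation lasted 1 h with ligand-free nuclear receptor dimers in PBS pH 7.4, 2% milk, 0.02% Triton X-100, 1 mM DTT, 0.2 mg/mL BSA and 0.4 mg/ml salmon testes DNA. Antibodies against each partner (one per run) detected bound dimers, and fluorescence scans were regression-normalized. Binding z-scores take the random background probes as reference.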

The test system of test [2] is RARg:RXRa (NR concentration 270 nM, RXRa partner concentration 90 nM). A digest of the protocol:
as §1

The test system of test [3] is RARg homodimer (NR concentration 270 nM). A digest of the protocol:
as §1

In test [4] the test system is RXRa DBDmut IVT, anti-RXR (DBD mutation: RXRa K156A/R161A, NR concentration 90 nM). A digest of the protocol:
as §1

For test [5], the system named is RXRa homodimer (NR concentration 180 nM). The procedure, abridged:
as §1

Test [6] relates to THRa:RXRa (NR concentration 90 nM, RXRa partner concentration 90 nM). The procedure, abridged:
as §1

The subject of test [7] is THRa homodimer (NR concentration 90 nM). A digest of the protocol: as §1
Test [8] has as its system VDR homodimer (NR concentration 270 nM). The procedure, abridged: as §1

TCATATATGTAAAAGGTGAAAGTCGGTGTGGTAA: the PBM binding z-score came to 1.67 in test [1]; 1.18 in test [2]; 0.788 in test [3]; 1.48 in test [4]; 1.79 in test [5]; 1.36 in test [6]. For the same sequence, the results for the PBM binding z-score in test [7] and in test [8] were 0.104 and 0.0436, respectively.
For the sequence TCATATAAGTAAACAGGTGAAAGTCCGTAAGTTA, the PBM binding z-score in test [1] came to 0.596; in test [2], 0.357; in test [3], 0.421; in test [4] it was 2.12; in test [5], 0.907; in test [6] it was 0.674. In addition, the PBM binding z-score in test [7] amounted to 0.549; in test [8] it was 0.857.
With GCTTGTAGATCAAGGTTAAGTAAGACTAAGCTAA, the PBM binding z-score in test [1] was found to be 0.397; in test [2], 0.425; in test [3] it was 0.177; in test [4], 0.147; in test [5] it was 0.706; in test [6], 2.36. Also, the PBM binding z-score in test [7] was -0.276; in test [8], -0.509.
As for CGAATGAGGGCATGAGTTGATAGCAAATGCCGAT, the PBM binding z-score worked out at 0.499 in test [1]; 1.14 in test [2]; 1.58 in test [3]; 2.3 in test [4]; 1.03 in test [5]; 1.83 in test [6]. Further, the PBM binding z-score in test [7] amounted to 0.345; in test [8], 1.33.
As to TCAGACAGATGAAGGTAACTCAGGTACGCAGTCG, the PBM binding z-score in test [1] is -0.403; in test [2], 0.326; in test [3] it was 0.197; in test [4], 1.34; in test [5] it was 0.965; in test [6] it was 1.03. In addition, the results for the PBM binding z-score in test [7] and in test [8] were -0.261 and 0.0374, respectively.
On to GCATATAGGTAATACTAGGTGAAAGTCCGATTGT, for which the PBM binding z-score turned out to be 0.423 in test [1]; 0.466 in test [2]; 0.359 in test [3]; 0.563 in test [4]; 0.745 in test [5]; 3.45 in test [6]. Moreover, the figures for the PBM binding z-score in test [7] and in test [8] were 0.246 and 0.235, respectively.
Take TCGAGCAGGTTACCAATGGGGCATTCAGCTTTCT: the PBM binding z-score in test [1] was 0.557; in test [2] it was 1.36; in test [3] it was 0.389; in test [4], -0.436; in test [5] it was 0.616; in test [6] it was 0.235. Besides, the PBM binding z-score in test [7] was -0.786; in test [8], -0.843.
